# Results: PubChem BioAssay (NCI)
# The panel holds about 83,000 compounds, 20% with a hit somewhere; the sample as a whole holds those more often.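 Step 1: grow cells in 96-well plates. Step 2: add test compound at a single concentration. Step 3: incubate 48 h. Step 4: record percent growth.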 Activity calls are given as the source filed them. Rule for the calls: active = growth percent below 10; inactive = the rest.
# Tested on: HL-60(TB) leukemia
# Test: NCI-60 one-dose screen, 48 h (100 = growth as untreated, 0 = no growth, -100 = all killed)
# Settings: 10 µM unless noted
row,Compound,growth
1,CCCCCCCCCCCCNC(=S)N/N=C/c1ccccc1O,49.1% (inactive)
2,C[C@@H](N)c1ccc(C(=O)Nc2ccnc3[nH]ccc23)cc1,67.5% (inactive)
3,CCCCn1c(=O)[nH]c2c(c1=O)C(c1ccc(Cl)cc1)c1c([nH]c(=O)n(CCCC)c1=O)N2,99.2% (inactive)
4,CCN(CC)CCCC(C)Nc1c2ccc(Cl)cc2nc2cc(OC)c(OC)cc12 (stereo unspecified),6.67% (active)
5,NC1N=C(SCC(=O)N2CCN(c3cc4c(cc3F)c(=O)c(C(=O)O)cn4C3CC3)CC2)NC(=O)/C1=C/c1ccc(Cl)cc1 (stereo unspecified),102% (inactive)
6,O=C1c2ccccc2NC(c2cn(-c3ccccc3)nc2-c2cccnc2)N1Cc1ccccc1 (stereo unspecified),9.6% (active)
7,CCc1cc(C)cc(O)c1,105% (inactive)
8,COc1ccc(-c2n[nH]nc2-c2cc(OC)c3c(c2)OCO3)cc1,-38.2% (active)
9,Cc1ccc(C(=O)O)c(N)c1C,95.1% (inactive)
10,C=CC(=O)Nc1cccc(-c2nc(SC)nc(Nc3cccc(OC)c3)c2C#N)c1,42.2% (inactive)
11,CC(C)[N+](C)(CCOC(COc1ccccc1)COc1ccccc1)C(C)C,30.7% (inactive)
12,CC(C)(C)n1cc(-c2ccnc(NCCNS(=O)(=O)c3ccc(Br)cc3)c2)c(-c2cccc(O)c2)n1,-8.19% (active)
13,COc1ccc(-n2nc(C)c3c(Nc4ccc(NC(=O)Nc5ccc(Cl)c(C(F)(F)F)c5)cc4)ncnc32)cc1,-9.54% (active)
14,CO[C@H]1C[C@@H]2CC[C@@H](C)[C@@](O)(O2)C(=O)C(=O)N2CCCC[C@H]2C(=O)O[C@H]([C@H](C)C[C@@H]2CC[C@@H](OCCO)[C@H](OC)C2)CC(=O)[C@H](C)/C=C(\C)[C@@H](O)[C@H](OC)C(=O)[C@H](C)C[C@H](C)\C=C/C=C/C=C/1C,75.7% (inactive)
15,CC1=C([Se]CC(OC(=O)[C@@H](CO)NC(=O)OC(C)(C)C)C(=O)NCCCCCC(=O)OCc2ccccc2)C(=O)c2ccccc2C1=O (stereo partly specified),-32.9% (active)
16,COc1cc(-c2nn(-c3cccc(NC(=O)CCNc4ccc(N5CCOCC5)cc4)c3)cc2-c2ccncc2)ccc1Cl,8.36% (active)
17,O=[N+]([O-])c1ccc2nc3c4ccccc4c4ccccc4c3nc2c1,77.2% (inactive)
18,COc1cc(C(C)n2cc(-c3ccccc3)nn2)ccc1OC1CCCC1 (stereo unspecified),53.1% (inactive)

row,Compound,growth
1,CC1CC(O)C2C3(C)CCCC2(COC3=O)C12CCC1(CCOC1=O)O2 (stereo unspecified),121% (inactive)
2,CCOc1nc(-c2ccccc2)cc2c(O)c(C(=O)NCCCO)[nH]c(=O)c12,177% (inactive)
3,CCS(=O)(=O)N[C@@H]1O[C@H](COC(C)=O)C(OC(C)=O)[C@H](OC(C)=O)C1OC(C)=O (stereo partly specified),117% (inactive)
4,CCOC(=O)C#Cc1c(C(=O)OCC)nnn1Cc1ccc([N+](=O)[O-])cc1,55.4% (inactive)
5,O=[N+]([O-])c1ccc(SSc2ccc([N+](=O)[O-])cc2Cl)c(Cl)c1,92.5% (inactive)
6,COc1cc2c(cc1OC)C(Sc1ccc(Cl)cc1)c1c(nc(N)c(C#N)c1N)O2 (stereo unspecified),-25.1% (active)
7,COc1cc(C2CC(c3ccc(Nc4nc(Nc5ccc(F)cc5)nc(Nc5ccc(Cl)cc5)n4)cc3)=NN2C(C)=O)cc(OC)c1OC (stereo unspecified),35.2% (inactive)
8,CC(C)(C)c1ccc(/C=C/C(=O)Nc2ccc(O)cc2)cc1,-12.6% (active)
9,O=C(CN1CCN(c2cc3c(cc2F)c(=O)c(C(=O)O)cn3C2CC2)CC1)Nc1nc(-c2ccc(Cl)cc2)cs1,19.6% (inactive)
10,Cc1ccc(NC(=O)Cn2c(Br)nc3c2c(=O)n(C)c(=O)n3C)cc1,102% (inactive)
11,CC(=O)OC(C(=O)c1ccccc1)c1ccccc1 (stereo unspecified),114% (inactive)
12,O=S(=O)(O)c1cccc2cccnc12,94% (inactive)
13,Cc1ccc[n+](CCC(N)=O)c1,86.6% (inactive)
14,NS(=O)(=O)c1ccc(Nc2nc(O)c(/C=C3\C=Nc4ccccc43)s2)cc1,95.4% (inactive)
15,COc1cc(C)c(Cc2cnc(N)nc2N)cc1OC,129% (inactive)
16,O=C(NCc1ccco1)Nc1cccc2c(NC(=O)NCc3ccco3)cccc12,66.5% [100 µM] (inactive)
17,CCN(CC)c1ccc(C(=C2C=CC(=[N+](CC)Cc3cccc(S(=O)(=O)O)c3)C=C2)c2ccc(N(CC)Cc3cccc(S(=O)(=O)O)c3)cc2)cc1,-22.2% (active)
18,C=C1C(=O)O[C@H]2[C@H]1CC/C(COC(=O)CSCSCC(=O)OC/C1=C/CC[C@@]3(C)O[C@H]3[C@H]3OC(=O)C(=C)[C@@H]3CC1)=C\CC[C@@]1(C)O[C@@H]21,-53.9% (active)
